The target of this test is Glucose transporter (Leishmania mexicana) (UniProt O61059). As to the kind of experiment: ST_JUDE_LEISH: Cytotoxicity at 2uM final concentration against transgenic Leishmania Mexicana promastigotes LmGT2 that are glucose transport deficient and complemented with the L. Mexicana glucose transporter 2. Activity is measured by DNA content using SYBR green in vitro. The format is functional.
Consider `Cc1cccc2nc(-c3ccc(-c4cccc(CNCc5ccc(CN)cc5)c4)s3)[nH]c12`, for which the inhibition (in general, the change of the read-out against control, counted positive when it falls) stood at 4.55%. As for `Fc1ccc2[nH]c(-c3cccc(-c4ccc(CN5CCC(CCN6CCCCC6)CC5)cc4)c3)nc2c1`, the inhibition came out at 10.4%.

`CC(C)(C)OC(=O)NCC(=O)N(Cc1ccccc1)Cc1ccccc1` yielded an inhibition of 3.73%. In turn, `CN1CCN(c2cc3c(Nc4ccc5c(cnn5Cc5ccccc5)c4)ncnc3cn2)CC1` registered an inhibition of 2.17%. For the molecule `Cc1cccc(CN2CCC(CNC(=O)c3cc4c(-c5ccccc5F)nn(C)c4s3)CC2)c1`, the inhibition stood at 2.82%. `COc1cccc(-c2ccc(C(=O)NCC3CCCN(Cc4cccc(C(F)(F)F)c4)C3)s2)c1` (configuration not stated): the inhibition was found to be 5.79%.

`CN1CCc2cc(O)c(NS(=O)(=O)c3ccc(-c4ccc(Cl)cc4)cc3)cc2CC1` yielded an inhibition of 9.99%.

The values above are taken from ChEMBL document CHEMBL3433997, “St. Jude Leishmania screening dataset” (2016).
